About 2,600 (0.72%) of roughly 360,000 compounds were called active. About 5% were inconclusive and are not listed. Only a selection was taken, and actives are over-represented in it overall. A number with no mark means an inactive call. The call rests on the fitted dose curve; in most records, active means well fitted inhibition curve with a large enough effect; inconclusive means small, poorly fitted or top-dose-only effect; inactive means no such curve, though single readings can be large or run the other way.
Test: Primary qHTS for Inhibitors of ATXN expression; further: nearly all actives have a fitted effect of over 55% in size
Conditions: HEK-293 ATXN2-luciferase reporter, luminescence, 24 h; series mostly up to 57 µM; activity change, negative = inhibition: at the top concentration
Text: University of Utah School of Medicine, Salt Lake City, Utah
Spinocerebellar ataxia type 2 (SCA2) is a multisystem neurodegenerative disease caused by a dominantly acting mutation leading to expansion of a polyQ domain in the ataxin-2 protein (ATXN2). SCA2 patients develop progressive ataxia and later lose function in other neuronal systems. Prominent parkinsonian signs develop in some patients. Like many neurodegenerative disorders, no symptomatic or disease-modifying treatments are known.
The primary objective of the proposed research is to identify compounds inhibiting ATXN2 expression and to test them for efficacy in SCA2 mouse models. We have developed a cell-based assay paired with an in vivo mouse model using identical luciferase expression constructs. This approach takes advantage of an ATXN2-luciferase transgene, with the luciferase gene flanked by the upstream and downstream portions of the ATXN2 gene. Here we describe a 5-7 dose quantitative high thoroughput screen (qHTS) for compounds lowering ATXN2 expression. We screened the NIH Molecular Libraries Small Molecule Repository (MLSMR) and NCGC's mechanistically annotated (MIPE) and drug repurposing (NPC) collections of compounds for lowering expression of an ATXN2-luciferase reporter in HEK-293 cells. The assay is a multiplexed cell viability assay to ensure target reduction in the absence of cytotoxicity. Secondary qHTS assays included a CMV-luciferase reporter expressed in HEK-293 cells as well as a biochemical assay using recombinant luciferase to detect inhibitors of the reporter enzyme. Compounds that inhibit ATXN2 expression but is not cytotoxic were selected for confirmatory and secondary screens.
PROTOCOL TABLE (as described by Inglese J, Shamu CE and Guy RK. 2007)
SEQUENCE No. (e.g., 1, 2, 3, etc.); […] (e.g., Cells, Incubation, Reagent, etc.); VALUE; DESCRIPTION.
1; Cells; 4 uL; white, solid bottom, 1536-well Greiner assay plate.
2; Incubation; 2 hr; 37 degree C in 5% humidified CO2.
3; Compounds; 23 nL; Kalypsis pintool (Wako USA) equipped with a 1536-well pin head.
4; Incubation; 24 hr; 37 degree C in 5% humidified CO2.
5; Reagent; 1 uL; Gly-Phe-7-Amino-4-trifluoromethylcoumarin.
6; Incubation; 30 min; 37 degree C in 5% humidified CO2.
7; Detection; Fluorescence; ViewLux plate reader (PerkinElmer).
8; Reagent; 3 uL; SteadyGlo luciferase solution (Promega).
9; Incubation; 5 min; room temperature.
10; Detection; Luminescence; ViewLux plate reader (PerkinElmer).
NOTES (numbers refer to Sequence numbers above)
1. S2 cells expressing ATXN2-luciferase reporter were suspended in phenol-red free DMEM and dispensed in assay plates using a Multidrop Combi dispenser (Thermo Fisher Scientific).
2. Assay plates were incubated. Evaporation was prevented by covering assay plates with metal lids containing holes to allow gas diffusion.
3. Compounds were added in a dose response manner with the final concentrations of 57, 11.4, 2.28, 0.46, 0.091, 0.018, 0.0037 uM. Vehicle-only plates, with DMSO being pin-transferred to columns 5-48, were inserted uniformly at the beginning and the end of each library to monitor and record any shifts in assay performance.
5. 125 uM Gly-Phe-7-Amino-4-trifluoromethylcoumarin (MP Biomedicals) working concentration was used at a final concentration of 25 uM.
7. To assess cell viability; the assay plates were read using the ViewLux high-throughput CCD imager (PerkinElmer), wherein single end-point fluorescence measurement was acquired (excitation 405/10; emission 540/25 nm).
8. Detection reagent SteadyGlo Luciferase (Promega) was added to the assay plate.
10. Luminescence is then measured on the ViewLux imager equipped with a clear emission filter using a 2 sec exposure. All screening operations were performed on a fully integrated robotic system (Kalypsys) containing one RX-130 and two RX-90 anthropomorphic robotic arms (Staubli).
[…]
On the % scale 0 is the no-effect control and ±100 the full control effect; potency means the concentration at half of the fitted maximal effect.

SMILES | activity change, negative = inhibition | Potency
Cc1c(Cl)cccc1NC(=O)C(=O)NCCc1csc2nc(-c3ccccc3F)nn12 | -5.63% (inactive) | –
CC(C)OCCCn1c(SCC(=O)c2ccccc2)nc2c(sc3ccccc32)c1=O | -1.85% (inactive) | –
Cn1c(=O)nc2n(-c3ccc(Br)cc3)c3cccc(Cl)c3cc-2c1=O | 0.426% (inactive) | –
COc1cccc2[nH]c(C(=O)NCCc3ccccc3)cc12 | 32.6% (inactive) | –
CCn1c(-c2nonc2N)nc2c(C#CC(C)(C)O)ncc(OC[C@H]3CCCNC3)c21 | -12.9% (inactive) | –
COC(=O)c1sc(NC(=S)NC(=O)c2ccc(C)cc2)nc1C | 17.5% (inactive) | –
CN(C)CCN(C(=O)C1=COCCO1)c1nc2ccc(Cl)cc2s1 | -17.5% (inactive) | –
CCN1CCN(C(=O)N[C@@H](C(=O)N[C@@H]2C(=O)N3[C@@H]2SC(C)(C)[C@H]3C(=O)O)c2ccccc2)C(=O)C1=O | 6.23% (inactive) | –
Cc1ccc(CN2CCCn3nc(C(=O)NCc4ccccc4Cl)cc3C2=O)cc1 | -27.7% (inactive) | –
Cc1cc(NC(=O)/C=C/C(=O)N(c2ccccc2C)C(C(=O)NC2CCCC2)c2ccc(F)cc2)no1 (stereo not given) | – | 10 µM (active)
O=C(/C=C/c1ccc([N+](=O)[O-])o1)NNC(=O)c1ccc(F)cc1 | – | 6.31 µM (active)
N#C/C=C/N1CCN(Cc2ccc3c(c2)OCO3)CC1 | 12.5% (inactive) | –
CCCCC[C@H](C)N1C[C@@H](COCc2ccccc2)Oc2cc(N3CC[C@@H](N(C)C)C3)ccc2S1(=O)=O | – | 31.6 µM (active)
CC(=O)O[C@]1(C(C)=O)CC[C@@H]2[C@@H]3C[C@H](C)C4=CC(=O)CC[C@]4(C)[C@H]3CC[C@@]21C | 11.3% (inactive) | –
CC(CN1CCCCC1)OC(=O)c1ccccc1Cl (stereo not given) | -8.37% (inactive) | –
Cc1ccc(S(=O)(=O)N(CC(=O)N/N=C/c2ccc(F)cc2)c2cccc3cccnc23)cc1 | -22.9% (inactive) | –
COc1ccc(NC(=O)Nc2cccc(-c3noc(C)n3)c2)cc1 | 3.77% (inactive) | –
O=C(COC(=O)CN1C(=O)C2CCCCC2C1=O)Nc1ccc(F)c(F)c1F (stereo not given) | -0.766% (inactive) | –
O=C(CSc1nc2c(c(=O)[nH]1)CN(Cc1ccc3c(c1)OCO3)CC2)Nc1cc(F)ccc1F | 15.6% (inactive) | –
Cc1ccc(S(=O)(=O)N2CCc3cc(C(=O)Nc4ccc(Cl)cc4C)ccc32)cc1 | 2.14% (inactive) | –
CCOC(=O)N1CCN([N+]([O-])=NOc2ccc([N+](=O)[O-])cc2[N+](=O)[O-])CC1 | 16.8% (inactive) | –
Cc1ccc(S(=O)(=O)c2nc(-c3cccs3)oc2NCc2cccnc2)cc1 | -0.794% (inactive) | –
CC(=O)OC[C@@H]1O[C@@H](n2ccc(=O)[nH]c2=O)[C@H](OC(C)=O)[C@H]1OC(C)=O | -15.2% (inactive) | –
CC(NCc1ccc2c(c1)nc(NC(=O)c1ccc(-c3cn[nH]c3)s1)n2CC(C)(C)O)C(C)(C)C (stereo not given) | – | 0.968 µM (active)
NC(N)=N/N=C/c1ccc(OCc2ccc(Cl)cc2Cl)cc1 | – | 22.4 µM (active)

SMILES | activity change, negative = inhibition | Potency
CCc1nc2c(OCCC3CCCCC3)cccn2c1N(C)C(=O)c1ccco1 | 0% (inactive) | –
CCCC(O)(CCC)C(=O)NN(C(=O)CCl)c1cccc(C)c1 | – | 21.2 µM (active)
Cc1ccc(-n2ncc3c(=O)n(Cc4cccc(C(F)(F)F)c4)cnc32)cc1C | 9.19% (inactive) | –
Cc1ccccc1CSCCNC(=O)C1CCN(S(=O)(=O)Cc2ccccc2)CC1 | -4.49% (inactive) | –
COc1ccccc1OCCNCC(O)COc1cccc2[nH]c3ccccc3c12 (stereo not given) | – | 28.2 µM (active)
CCCCC(=O)NC(c1ccc(OC)c(OC)c1)c1ccc2cccnc2c1O (stereo not given) | – | 5.01 µM (active)
COc1ccc(NC(=O)CCC(=O)Nc2cc(OC)c(NC(=O)c3ccco3)cc2OC)c(OC)c1 | -5.94% (inactive) | –
Cc1ccccc1Cn1nc(C)c(NC(=O)c2cc(-c3ccc(F)cc3)on2)c1C | -0.902% (inactive) | –
O=C(OCC(O)CO)c1ccccc1Nc1ccnc2c(C(F)(F)F)cccc12 (stereo not given) | -12.2% (inactive) | –
COc1cc(Cl)cn2c(-c3cccc(NC4CNC4)n3)cnc12 | -7.34% (inactive) | –
CC(C)CCNC(=O)CSc1nc2ccccc2nc1Cc1ccc(Cl)cc1 | 8.32% (inactive) | –
CC(O)CNCCOc1cccc(Oc2ccccc2)c1 (stereo not given) | -14.2% (inactive) | –
COc1cccc(CNC(=O)C(=O)NCC(c2cccs2)S(=O)(=O)c2ccccc2)c1 (stereo not given) | -24.1% (inactive) | –
CCCS(=O)(=O)N1CCC(n2c(C(F)(F)F)nc3cccnc32)CC1 | -14.9% (inactive) | –
CC1=CC(C)(C)Nc2ccc(OC(=O)C(Cc3ccccc3)N3C(=O)C4CCCCC4C3=O)cc21 (stereo not given) | -33.8% (inactive) | –
O=C(Nc1ccnn1C1CCN(Cc2cccc(OCCO)c2)CC1)C1CCCC1 | 6.2% (inactive) | –
CCC1CCCCN1Cc1c(O)ccc2c(=O)c(Oc3ccccc3Cl)c(C(F)(F)F)oc12 (stereo not given) | -0.396% (inactive) | –
COc1ccc(OCC(O)CNCCNc2nccc(C(F)(F)F)n2)cc1 (stereo not given) | -14.1% (inactive) | –
CO[C@H]1C=CO[C@@]2(C)Oc3c(C)c(O)c4c(O)c(c(/C=N/N5CCN(C)CC5)c(O)c4c3C2=O)NC(=O)/C(C)=C\C=C[C@H](C)[C@H](O)[C@@H](C)[C@@H](O)[C@@H](C)[C@H](OC(C)=O)[C@@H]1C | 16.3% (inactive) | –
CCOc1cc2ccccc2cc1C(=O)Nc1ccccn1 | 6.94% (inactive) | –
Cc1nnc(SCc2cc(=O)c3cc(F)ccc3[nH]2)n1C | 10.9% (inactive) | –
CC(=O)c1cccc(-c2cnc3c(NC=O)cc(-c4cccc(C(=O)N(C)C)c4)cn23)c1 | -7.72% (inactive) | –
CCOC(=O)c1ccc(-c2ccc3ncnc(N(C)Cc4sccc4C)c3c2)o1 | 14.4% (inactive) | –
CC1CCCCC1NC(=O)/C(C#N)=C/C=C/c1ccccc1[N+](=O)[O-] (stereo not given) | – | 3.16 µM (active)
CN(C)S(=O)(=O)c1ccc(Oc2ccc(S(=O)(=O)N(C)C)cc2)cc1 | -15.9% (inactive) | –
